The nature of assay [1]: qHTS assay to identify aromatase inhibitors - cell viability counter screen (AID 743084;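 further: cells stimulated with testosterone during compound exposure; nearly all actives have a fitted effect of over 55% in size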). (Quantitative high-throughput screening tests each substance at several concentrations.)
Assay [2] deals with Aryl hydrocarbon receptor (Homo sapiens) (UniProt P35869). The assay is described as follows: qHTS assay to identify small molecule that activate the aryl hydrocarbon receptor (AhR) signaling pathway (AID 743085). Further: nearly all actives have a fitted effect of over 15% in size. Further: potency means the concentration at half of the fitted maximal effect.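 On activation: HG2L7.5c1 human HepG2 liver cells with stably integrated DRE-driven firefly reporter; series mostly up to about 70 µM.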 In a few lines:
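24 h compound exposure, 37C, HepG2-derived HG2L7.5c1 cells with DRE-responsive luciferase. Readouts: fluorescence viability, then luminescence at room temperature after 30 min.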

Assay [3] in a line: qHTS assay to identify small molecule that activate the aryl hydrocarbon receptor (AhR) signaling pathway - cell viability counter screen (AID 743086).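 Further: HepG2 liver cells carrying the AhR DRE luciferase reporter; series mostly up to about 70 µM; nearly all actives have a fitted effect of over 45% in size.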 A digest of the protocol: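 HepG2-AhR-luc (HG2L7.5c1) cells, 4000/well, were preincubated 5 h at 37C, exposed to compound in qHTS format for 24 hr at 37C, then given CellTiter-Fluor for 30 min; viability was read as fluorescence in the reporter wells.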

Assay [4] has as its target Peroxisome proliferator-activated receptor gamma (Homo sapiens) (UniProt P37231). The experiment in a line: qHTS assay to identify small molecule agonists of the peroxisome proliferator-activated receptor gamma (PPARg) signaling pathway (AID 743094; active means well fitted activation curve with a large enough effect in the signal ratio in the repeat runs, not every such curve was filed as active; the % refers to the signal ratio). In a few lines: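 Agonism was assessed in a beta-lactamase reporter system, HEK293H cells with a stably integrated UAS-bla construct under PPARg control; the 17 h treatment at 37C preceded a 1 h room-temperature FRET substrate read.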

For assay [5] the target is unchanged. The assay is described as follows: qHTS assay to identify small molecule antagonists of the peroxisome proliferator-activated receptor gamma (PPARg) signaling pathway (AID 743191; calls by dose curve; further: series mostly up to about 63 µM; nearly all actives have a fitted effect of over 30% in size). In a few lines: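 GeneBLAzer PPARg UAS-bla HEK293H cells carrying a UAS-driven beta-lactamase reporter were plated at 3000 cells/well, preincubated 5 h at 37C, then given compound for 17 h at 37C; LiveBLAzer B/G FRET substrate was read after 1 h at room temperature.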

The nature of assay [6]: qHTS assay to identify small molecule antagonists of the peroxisome proliferator-activated receptor gamma (PPARg) signaling pathway - cell viability counter screen (AID 743194). Further: nearly all actives have a fitted effect of over 55% in size. In a few lines:
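PPARg-UAS-bla HEK293H cells were plated, rested 5 h at 37 C, then treated with compounds plus rosiglitazone (50 nM final) for 17 h at 37 C; viability was then read by CellTiter-Glo luminescence after 30 min at room temperature.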

Assay [7] can be described thus: qHTS assay for small molecule agonists of the antioxidant response element (ARE) signaling pathway (AID 743202; active means well fitted activation curve with a large enough effect in the signal ratio in the repeat runs, not every such curve was filed as active; the % refers to the signal ratio). A digest of the protocol: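 Following a 16 h, 37 C exposure of reporter HepG2 cells (ARE-driven beta-lactamase, 2,000 cells/well) to compounds, FRET substrate was applied for 2 h at room temperature and fluorescence intensity recorded.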
Assay [8] can be described thus: qHTS assay for small molecule agonists of the antioxidant response element (ARE) signaling pathway - cell viability counter screen (AID 743203; calls by dose curve; further: nearly all actives have a fitted effect of over 55% in size). A digest of the protocol: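 ATP content via CellTiter-Glo luminescence served as the viability measure. Cells: ARE-bla HepG2, 2,000 per well. Exposure: 16 hrs, 37C/5% CO2.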
The nature of assay [9]: qHTS assay for small molecule activators of the heat shock response signaling pathway - cell viability counter screen (AID 743209). Further: nearly all actives have a fitted effect of over 50% in size. A digest of the protocol: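 Compounds dissolved in DMSO were added to overnight-plated HSE-bla HeLa cells and left 5 h at 37 C. Cell viability was quantified by luminescence using CellTiter-Glo.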
A short description of assay [10]: qHTS assay for small molecule activators of the heat shock response signaling pathway (AID 743210; active means well fitted activation curve with a large enough effect in the signal ratio in the repeat runs, with a control signal flat, not every such curve was filed as active; the % refers to the signal ratio; further: series mostly up to about 63 µM). A digest of the protocol:
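Heat shock element–beta-lactamase HeLa reporter cells; qHTS with compounds for 5 h at 37 C; detection by FRET substrate fluorescence after 2.5 h at RT.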

This is an account of results in PubChem BioAssay (Tox21).

Values joined by “and” are separate entries in the source; they are usually repeats but may differ in a detail not shown here. Equal entries are not always repeated. Inconclusive results are not listed. Values without a mark were called inactive. Active and inactive are the calls of the source. Unless noted, the call rests on the fitted dose curve; in most records, active means well fitted curve in the direction sought with a large enough effect in the repeat runs; inconclusive means weak or mixed curves; inactive means no such curve, though single readings can be large; an effect the other way counts as inactive or inconclusive.
On the % scale 0 is the no-effect control and ±100 the full control effect.

Chain of Aryl hydrocarbon receptor (Homo sapiens) (P35869 whole entry, looked up): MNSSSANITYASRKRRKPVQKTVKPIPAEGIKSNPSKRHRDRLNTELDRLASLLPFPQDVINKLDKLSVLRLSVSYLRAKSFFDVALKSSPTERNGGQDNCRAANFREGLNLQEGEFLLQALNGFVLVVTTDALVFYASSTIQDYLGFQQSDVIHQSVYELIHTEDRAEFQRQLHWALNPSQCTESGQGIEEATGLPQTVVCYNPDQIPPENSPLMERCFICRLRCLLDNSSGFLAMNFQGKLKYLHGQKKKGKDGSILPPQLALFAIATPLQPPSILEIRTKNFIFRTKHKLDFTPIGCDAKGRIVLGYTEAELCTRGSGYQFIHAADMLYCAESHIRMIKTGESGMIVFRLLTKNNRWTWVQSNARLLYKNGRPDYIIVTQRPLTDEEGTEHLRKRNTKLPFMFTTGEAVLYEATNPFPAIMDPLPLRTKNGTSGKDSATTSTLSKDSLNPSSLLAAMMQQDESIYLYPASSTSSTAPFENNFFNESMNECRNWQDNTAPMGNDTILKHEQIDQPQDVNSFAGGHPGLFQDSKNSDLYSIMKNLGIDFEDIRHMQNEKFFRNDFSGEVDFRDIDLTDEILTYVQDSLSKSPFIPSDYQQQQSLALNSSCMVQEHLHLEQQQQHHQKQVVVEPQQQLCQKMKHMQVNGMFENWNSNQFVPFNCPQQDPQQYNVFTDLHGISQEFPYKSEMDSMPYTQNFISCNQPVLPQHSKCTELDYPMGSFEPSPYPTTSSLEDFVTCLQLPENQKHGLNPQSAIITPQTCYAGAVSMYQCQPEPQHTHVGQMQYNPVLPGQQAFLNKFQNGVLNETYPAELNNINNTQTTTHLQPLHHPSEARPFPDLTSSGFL
Chain of Peroxisome proliferator-activated receptor gamma (Homo sapiens) (P37231 whole entry, looked up): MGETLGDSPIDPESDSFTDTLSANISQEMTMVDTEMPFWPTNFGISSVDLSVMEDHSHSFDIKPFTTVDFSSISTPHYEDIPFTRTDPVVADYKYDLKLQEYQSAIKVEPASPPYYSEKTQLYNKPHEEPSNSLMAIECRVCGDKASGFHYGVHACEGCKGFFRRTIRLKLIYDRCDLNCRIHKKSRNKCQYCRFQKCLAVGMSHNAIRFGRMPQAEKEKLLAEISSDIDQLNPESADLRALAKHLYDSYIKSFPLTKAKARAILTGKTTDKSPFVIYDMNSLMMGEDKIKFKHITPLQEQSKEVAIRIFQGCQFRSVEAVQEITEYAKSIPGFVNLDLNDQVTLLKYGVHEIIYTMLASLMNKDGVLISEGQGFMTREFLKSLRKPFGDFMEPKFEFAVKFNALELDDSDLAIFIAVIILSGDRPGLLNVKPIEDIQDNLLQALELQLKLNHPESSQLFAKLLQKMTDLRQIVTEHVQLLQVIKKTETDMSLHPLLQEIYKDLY

For the molecule `CCOP(=S)(OCC)SCCSCC`, the molecule was called inactive in [1], in assay [3], in assay [4], in assay [6], in assay [8] and in [9]. Besides, the outcome in [10] was inactive. Also, the Potency result in assay [2], in [5] and in assay [7] was “inactive” each time.

Take `c1ccc(-c2ccccc2)cc1`: the call in assay [1], in assay [3], in [4], in assay [6], in assay [8] and in [9] was inactive. Also, in assay [10], the result was inactive. For the same molecule, the Potency result in assay [2], in assay [5] and in assay [7] was “inactive” in each case.

As to `CC1OC(C)OC(C)O1` (stereo unspecified), the result in [1], in assay [3], in assay [4], in assay [6], in assay [8] and in assay [9] was inactive. For the same molecule, the call in assay [10] was inactive. Besides, the Potency entry in assay [2], in assay [5] and in assay [7] was “inactive” each time.

Turning to `O=C(O)c1ccccn1`, the molecule was classed as inactive in assay [1], in assay [3], in assay [4], in assay [6], in assay [8] and in assay [9]. Further, the molecule was classed as inactive in assay [10]. For the same molecule, the Potency entry in assay [2], in assay [5] and in [7] was “inactive” each time.

`CC(C)NC(=O)N1CC(=O)N(c2cc(Cl)cc(Cl)c2)C1=O`: the molecule was classed as inactive in assay [1], in assay [3], in [4], in [6], in assay [8] and in assay [9]. Besides, the Potency in assay [2] was 4.86 µM (active) and 15.4 µM (active). For the same molecule, the Potency result in assay [5] is “inactive”.

For the molecule `CCCN(CCC)N=O`, the outcome in assay [1], in assay [3], in assay [4], in assay [6], in assay [8] and in [9] was inactive. The result in [10] was inactive. In addition, the Potency result in assay [2], in assay [5] and in assay [7] was “inactive” throughout.

Turning to `C=C(C)CCl`, the molecule was classed as inactive in assay [1], in assay [3], in [4], in assay [8], in [9] and in assay [10]. The Potency entry in assay [2] and in assay [7] was “inactive” each time. Further, the ratio activity, negative = inhibition in assay [5] was -4.46% [at 5.95 µM].

Regarding `CC(C#N)CCC#N` (stereo unspecified), the result in [1], in assay [3], in assay [4], in assay [6], in assay [8] and in [9] was inactive. In assay [10], the call was inactive. The Potency entry in assay [2], in assay [5] and in assay [7] was “inactive” throughout.

For the molecule `Cc1ccc([N+](=O)[O-])cc1C`, the call in assay [1], in [3], in [4], in [6], in assay [8] and in assay [9] was inactive. In addition, the result in assay [10] was inactive. In addition, the Potency entry in [2] and in [5] was “inactive” throughout.

With `CCNc1nc(NC(C)(C)C)nc(SC)n1`, the result in assay [1], in [3], in assay [4], in assay [6], in assay [8] and in assay [9] was inactive. The result in assay [10] was inactive. Moreover, the Potency in assay [2] is 1.52 µM (active). The Potency result in [5] was “inactive”.

For `O=[N+]([O-])c1ccccc1`, the call in assay [1], in [3], in assay [4], in assay [6], in assay [8] and in assay [9] was inactive. Also, the Potency result in assay [2] and in assay [5] was “inactive” throughout.

In the case of `Nc1c(Cl)c(Cl)nc(C(=O)O)c1Cl`, the call in assay [1], in assay [3], in assay [4], in assay [8], in assay [9] and in assay [10] was inactive. Also, the Potency in assay [2] is 34 µM (active). In addition, the Potency result in [5] and in [7] was “inactive” in each case.

As to `Cc1cc(Cl)ccc1O`, the molecule was classed as inactive in assay [1], in assay [3], in [4], in [6], in assay [8] and in [9]. Further, in [10], the outcome was inactive. Further, the Potency result in assay [2], in [5] and in [7] was “inactive” throughout.

Regarding `O=NN1CCCCCCC1`, the molecule was called inactive in [1], in assay [3], in assay [4], in [6], in [8] and in assay [9]. Besides, the molecule was called inactive in [10]. The Potency entry in [2] and in [5] was “inactive” in each case.

For `C1CC2OC2CC1C1CO1` (stereo unspecified), the molecule was classed as inactive in assay [1], in assay [3], in assay [4], in assay [6], in assay [8] and in [9]. For the same molecule, the molecule was classed as inactive in [10]. Further, the Potency result in [2], in [5] and in [7] was “inactive” each time.

`Clc1cccc(Cl)c1Cl`: the molecule was called inactive in assay [1], in assay [3], in assay [4], in assay [6], in assay [8] and in assay [9]. For the same molecule, in assay [10], the call was inactive. Besides, the Potency entry in [2], in assay [5] and in [7] was “inactive” in each case.
